Screening results (PubChem BioAssay)
Most compounds without a hit are left out; they make up all but 3% or so of the library.
VDR inhibitor – vitamin D3 receptor (human) inhibition. P11473. VDR-SRC2-3 peptide fluorescence polarization, 2 h. Potency, µM, actives largely listed as inhibitors. 400,000 tested, 0.93% active
Target sequence (P11473 whole entry, looked up): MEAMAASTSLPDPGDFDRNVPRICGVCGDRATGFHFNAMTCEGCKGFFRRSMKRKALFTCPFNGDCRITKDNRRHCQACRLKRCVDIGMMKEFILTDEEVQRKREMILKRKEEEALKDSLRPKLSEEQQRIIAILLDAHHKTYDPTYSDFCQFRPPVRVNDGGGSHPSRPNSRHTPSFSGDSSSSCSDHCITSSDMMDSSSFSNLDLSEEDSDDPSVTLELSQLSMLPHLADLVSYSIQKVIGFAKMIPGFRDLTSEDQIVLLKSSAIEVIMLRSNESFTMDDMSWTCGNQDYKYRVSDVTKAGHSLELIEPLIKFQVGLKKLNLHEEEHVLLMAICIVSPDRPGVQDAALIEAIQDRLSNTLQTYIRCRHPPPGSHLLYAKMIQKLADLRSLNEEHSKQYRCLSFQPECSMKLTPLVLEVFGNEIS
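Fluorescence polarization assay measuring small-molecule disruption of VDR binding to the coregulator peptide SRC2-3. Compounds were pin-transferred (23 nl) into the reagent mix and incubated 2 h at room temperature before reading.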
TSG101-PTAP inh – blocks PTAP/TSG101 interaction to inhibit HIV-1 budding. 340,000 tested, under 10 active. Fluorescence polarization, FITC-PTAP peptide / Tsg101 binding. AID 493005. Potency, µM (titrated, usually from 115 µM), actives largely listed as inhibitors. Q99816; active = well fitted inhibition curve with a large enough effect in the main read-out, with a control signal flat, not every such curve was filed as active; inconclusive = small, poorly fitted or top-dose-only effect, or effect the other way, or a change in a side signal; inactive = no such curve, though single readings can be large or run the other way
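Tsg101 binding domain (10 uM final) was mixed with compound and a FITC-labeled PTAP peptide (50 nM final) in HEPES pH 7.5 buffer with NaCl, Tween 20, EDTA and TCEP; fluorescence polarization was read after 20 min at r.t.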
GCN5L2 inh – blocks human GCN5L2 histone acetyltransferase; GCN5L2 HAT assay, ThioGlo1 CoA-SH fluorescence; Potency, µM (titrated, usually from 58.9 µM), usual class: inhibitors; 390,000 tested, 0.21% active; AID 504327
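Compounds, pin-transferred from DMSO stocks, meet 20nM GCN5L2 for 15 min before the reaction begins with H3(1-25) peptide (75uM) and acetyl-CoA (70uM). Thiol-reactive ThioGlo1 reports CoA release over 20 min at room temperature.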
PLK1 PBD block – blocks phosphopeptide binding to human PLK1 polo-box domain. P53350. Plk1 PBD binding of FITC phosphopeptide, fluorescence polarization. Potency, µM, usual class: inhibitors. 360,000 tested, 2.8% active; note: series mostly up to about 57 µM; nearly all actives have a fitted effect of over 65% in size
USP1-UAF1 inh – inhibitors of human USP1/UAF1 deubiquitinase. Potency, µM (titrated, usually from 57.1 µM), most hits filed as inhibitors. recombinant USP1/UAF1, Ub-Rhodamine cleavage fluorescence. 390,000 tested, 0.23% active; note: nearly all actives have a fitted effect of over 60% in size
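USP1/UAF1 complex at 1 nM was preincubated with compound for 15 min at room temperature, then Ub-Rho substrate (150nM final) was added. Fluorescence (480/540 nm) was read kinetically, 6 reads every 60 seconds.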
Each line names hits and unclear results; the compound was inactive in the other large screens. Unless noted, calls come from the whole dose curve; as a rule, active = well fitted curve in the direction sought with a large enough effect; inconclusive = small, poorly fitted or top-dose-only effect, or another doubt; inactive = no such curve, though single readings can be large; an effect the other way counts as inactive or inconclusive.

COc1ccc(CNc2nc(Cl)nc3nc[nH]c23)cc1	none (no result: TSG101-PTAP inh, GCN5L2 inh, PLK1 PBD block, USP1-UAF1 inh)
Cc1cc(C)cc(N(CC(=O)N2CCN(c3ccccc3)CC2)S(=O)(=O)c2c(C)noc2C)c1	PLK1 PBD block 23.8µM
CCOC(=O)C1(C)CCN1C(=O)c1ccc2ccccc2c1 (stereo unspecified)	none (no result: VDR inhibitor, TSG101-PTAP inh, GCN5L2 inh, USP1-UAF1 inh)
Oc1c(Cl)cc(Cl)cc1Sc1cc(Cl)cc(Cl)c1O	VDR inhibitor 28µM, GCN5L2 inh inconclusive (no result: TSG101-PTAP inh, PLK1 PBD block, USP1-UAF1 inh)
CCCCN(CC)Cc1c(O)ccc2c(-c3ccccc3)cc(=O)oc12	PLK1 PBD block 27µM, USP1-UAF1 inh inconclusive
COc1ccccc1NC(=O)Nc1ccccc1Br	VDR inhibitor inconclusive, PLK1 PBD block 12µM
O=C(O)c1cccc(N2C(=O)c3ccc(C(=O)c4cccc([N+](=O)[O-])c4)cc3C2=O)c1	none
Cc1cc(CN2CCCC(C(=O)Nc3cccc(-n4cccn4)c3)C2)cc(C)c1O (stereo unspecified)	PLK1 PBD block inconclusive
Cc1ccc(-c2noc(-c3ccc(N4CCCC4)c([N+](=O)[O-])c3)n2)cc1	none (no result: TSG101-PTAP inh, PLK1 PBD block)
O=C(Cn1cc2c(n1)CCCCC2)NCc1ccccc1	PLK1 PBD block 30µM
COc1ccccc1C(=O)N1CCN(c2cccc(Cl)c2)CC1	PLK1 PBD block 24µM
CC(=O)NCCNc1ncnc2ccc(-c3cccc(NS(C)(=O)=O)c3)cc12	VDR inhibitor 45µM, GCN5L2 inh inconclusive (no result: TSG101-PTAP inh, PLK1 PBD block, USP1-UAF1 inh)
C=CCn1c(C)cc(C(=O)CSc2nc3ccccc3c(=O)[nH]2)c1C	PLK1 PBD block 12µM
CNc1oc(Cc2ccccc2)nc1S(=O)(=O)c1ccccc1	PLK1 PBD block 2.7µM
Cc1ccc(Cn2c(C(=O)NCc3ccccc3Cl)cc3sccc32)cc1	none (no result: TSG101-PTAP inh, PLK1 PBD block)
CCn1c(Oc2ccccc2)nc2c1c(=O)n(C)c(=O)n2C	VDR inhibitor inconclusive, PLK1 PBD block 27µM
C=CCOc1ccc(C(c2c(C(=O)O)[nH]c3ccccc23)c2c(C(=O)O)[nH]c3ccccc23)cc1	GCN5L2 inh inconclusive, PLK1 PBD block 8.4µM, USP1-UAF1 inh inconclusive
Cc1cccc(C(=O)NC(=S)NNC(=O)COc2ccc(Cl)cc2)c1	PLK1 PBD block 27µM
C(=C\c1ccccn1)/c1ccccn1	VDR inhibitor inconclusive, PLK1 PBD block inconclusive
C=CCCN(Cc1ccc(OC)cc1)S(=O)(=O)c1ccccc1Br	none (no result: TSG101-PTAP inh, GCN5L2 inh, PLK1 PBD block, USP1-UAF1 inh)
CC(=O)Nc1ccc(S(=O)(=O)NC(C)C(=O)NC(C)c2ccccc2)cc1 (stereo unspecified)	PLK1 PBD block 12µM, USP1-UAF1 inh inconclusive
Cc1cc(C)cc(NC(=O)C2CCCN(C(=O)c3cnn(-c4ccccc4)c3-n3cccc3)C2)c1 (stereo unspecified)	none (no result: TSG101-PTAP inh, PLK1 PBD block)
Cc1cc(C)cc(NC(=O)CSc2nc3ccccc3nc2N2CCCCC2)c1	GCN5L2 inh 35µM
Cc1ccc(COc2ccccc2C(=S)N2CCCC2)cc1	PLK1 PBD block inconclusive, USP1-UAF1 inh inconclusive
CCCCC(=O)Nc1c(C(=O)N2CCN(c3ccccc3)CC2)oc2ccccc12	none (no result: TSG101-PTAP inh, PLK1 PBD block)
Cc1ccoc1C(=O)N1CCCCC1C(=O)O (stereo unspecified)	VDR inhibitor inconclusive, PLK1 PBD block 15µM
Cc1ccc(N2C(=O)[C@@H]3[C@H](C2=O)[C@H]2C=CC=NN2[C@@H]3C(=O)Nc2ccc(Cl)cc2)cc1	PLK1 PBD block inconclusive
Cc1c(Cc2ccccc2)sc(NC(=O)C(C)(C)C)c1C(N)=O	PLK1 PBD block 19µM
Cc1ccc(C(=O)Nc2ncc3c(Cl)cccc3n2)cc1	PLK1 PBD block 21.2µM
C=CCOc1ccc2c3c(c(=O)oc2c1)CCCC3	none (no result: GCN5L2 inh)
N#Cc1ncc(Cc2ccccc2)nc1C#N	VDR inhibitor 79µM
CCCCCCN1C[C@H](n2cc(-c3ccc(F)cc3)nn2)[C@@H](O)C[C@@H]1c1ccc(C)cc1	none (no result: VDR inhibitor, TSG101-PTAP inh, GCN5L2 inh)
CCOc1ccc(N2C(=O)C(Cl)=C(N3CCOCC3)C2=O)cc1	VDR inhibitor 28µM
CC(=O)OCC1=C(C(=O)O)N2C(=O)C(NC(=O)c3ccc(COc4ccc(Cl)cc4)o3)C2SC1 (stereo unspecified)	VDR inhibitor 45µM, PLK1 PBD block inconclusive
Cc1cc(C)c(NC(=O)CCCCCNC2CCCCC2)c(C)c1	PLK1 PBD block 27µM
COc1ccc(-c2cnc3c(NC(C)=O)cc(-c4ccsc4)cn23)cc1OC	PLK1 PBD block 24µM (no result: VDR inhibitor, TSG101-PTAP inh, GCN5L2 inh, USP1-UAF1 inh)
Cn1c(=O)c2c(nc(N3CCCCCC3)n2CC(O)COc2ccccc2)n(C)c1=O (stereo unspecified)	VDR inhibitor inconclusive, PLK1 PBD block 3µM
CCc1ccc(-n2nc(CO)c(C(=O)NCc3ccccc3Cl)n2)cc1	none (no result: TSG101-PTAP inh, PLK1 PBD block)
CCn1cc(SCC(=O)NCC2CCCO2)c2ccccc21 (stereo unspecified)	PLK1 PBD block 7.5µM
CC1CC=C2C(C#N)=C(N)C(C#N)(C#N)C(c3cccs3)C2C1 (stereo unspecified)	VDR inhibitor inconclusive, TSG101-PTAP inh inconclusive, PLK1 PBD block 27µM, USP1-UAF1 inh inconclusive
COC(=O)c1ccc(NC(=O)C2CCN(C(=O)c3ccc(F)cc3)CC2)cc1	none (no result: TSG101-PTAP inh, PLK1 PBD block)
COc1cccc(CCNC(=O)c2cnc3sc(N4CCCC4)nn3c2=O)c1	none (no result: TSG101-PTAP inh, PLK1 PBD block)
Cc1c(Cl)c([N+](=O)[O-])nn1CCCC(=O)Nc1sc2c(c1C#N)CCC2	VDR inhibitor inconclusive, PLK1 PBD block 30µM, USP1-UAF1 inh inconclusive
Oc1ccc(/C=N/Nc2ccnc3cc(Cl)ccc23)c(O)c1O	PLK1 PBD block 2.1µM, USP1-UAF1 inh inconclusive
CCS(=O)(=O)N1CC(=O)N(c2cccc(C)c2C)C(C)(C(=O)NC2CCCCC2)C1 (stereo unspecified)	none (no result: TSG101-PTAP inh, PLK1 PBD block)
O=C(O)COc1cccc2c1CCC=C2CCO/N=C(\c1ccccc1)c1cccnc1	VDR inhibitor 50µM (no result: TSG101-PTAP inh, PLK1 PBD block, USP1-UAF1 inh)
O=C(NN=Cc1ccccc1C(=O)O)C(=O)NN=Cc1ccccc1C(=O)O	none (no result: GCN5L2 inh)
O=C(/C=C/c1cc[n+](CC(=O)c2ccc3cccc4c3c2CC4)cc1)c1ccc2cccc3c2c1CC3	PLK1 PBD block 19µM, USP1-UAF1 inh inconclusive
COCCNc1nnc(SCC(=O)NNC(=O)c2ccccc2)s1	PLK1 PBD block 27µM
COc1ccc(S(=O)(=O)Nc2c(C(=O)O)[nH]c3ccccc23)c(OC)c1	none
O=C1C2=C(C(=O)c3ccccc31)C1O[C@](c3ccsc3)(Cc3ccccc31)O2	none (no result: VDR inhibitor, TSG101-PTAP inh, PLK1 PBD block, USP1-UAF1 inh)
O=C(CCNc1ccc(Br)cc1)c1cccc([N+](=O)[O-])c1	VDR inhibitor 89µM, PLK1 PBD block inconclusive
CCOC(=O)c1c(C)n(C)c2ccc(OC(=O)c3ccc([N+](=O)[O-])cc3)cc12	GCN5L2 inh 8.91µM
CCC(C)NC(=O)CN(c1ccc(OC)cc1)S(=O)(=O)c1ccccc1 (stereo unspecified)	VDR inhibitor inconclusive, PLK1 PBD block 21.2µM
O=C(c1ccccc1F)N1CCN(c2cnn(-c3cccc(Cl)c3)c(=O)c2Cl)CC1	PLK1 PBD block 27µM
COC(=O)[C@@]12C[C@@H](CC(=O)NCC3CCCCC3)C(=O)N(CCc3ccc(OC)c(OC)c3)C1=CCC(C)(C)C2	none (no result: VDR inhibitor, TSG101-PTAP inh, GCN5L2 inh, USP1-UAF1 inh)
CCc1nc2sc3c(=O)[nH]cnc3c2c2c1CSC(C)(C)C2	PLK1 PBD block 27µM
CCc1nn2c(=O)cc(COC(=O)c3ccco3)nc2s1	none (no result: TSG101-PTAP inh, PLK1 PBD block)
CS(=O)(=O)c1ncc(Cl)c(C(=O)N2CCN(c3cccc(Cl)c3)CC2)n1	VDR inhibitor inconclusive (no result: TSG101-PTAP inh, PLK1 PBD block)
